In the library only some 13% were active in any assay of this set; here they are far more common.
WT yeast gro inh: growth inhibition of WT yeast, mitochondrial fusion screen; mitochondrial fusion phenotypic screen, WT strain; inhibition, % at 10 µM; 190,000 tested, 2.1% active; in the data active = inhibition above about 58%; tested in S. cerevisiae
CHOP inh: CHOP inhibition in unfolded protein response; CHO-K1 CHOP-promoter luciferase, tunicamycin-induced, 15-18 h; inhibition, % at 10 µM; 220,000 tested, 3.8% active;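 active = compounds that reduced the stress-induced luciferase reporter signal by more than about 70% of percent inhibition, limit read from the data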;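 also: 0% = tunicamycin plus vehicle and 100% = wells without tunicamycin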
L major viab: reduces viability of Leishmania major promastigotes | resazurin fluorescence viability | inhibition, % at 10 µM | 200,000 tested, 9% active; in the data active = inhibition above about 50%;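 also: promastigotes grown with compound for 44 hours at 28 °C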
RAM network inh: inhibitors of the yeast RAM network. S. cerevisiae dse1pr::URA3 reporter, 5-FOA growth OD615, 2 d; analog-sensitive cbk1-as2 kinase mutant strain. inhibition, % at 50 µM. 190,000 tested, 1.8% active. AID 868;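 active = inhibition above a set limit, 3 SD over mean compound inhibition, cut at about 8.4% in these data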;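 also: 0% = DMSO-only wells with no growth and 100% = 10 µM 1-NA-PP1 full growth; inhibition rescues growth on 5-FOA so higher OD means more RAM inhibition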
Lmaj promast 1uM: blocks Leishmania major promastigote growth at 1 uM, repeat screen. shares compounds with L major viab. L. major promastigote growth, resazurin fluorescence, 48 h. inhibition, % at 1 µM. 1,100 tested, 13% active. AID 1258;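 active = inhibition above about 50% in both repeat tests, limit read from the data; inconclusive = one repeat under the set limit, the other over it; inactive = both repeats under the set limit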
Starred values were filed as active, the others as inactive; ? = inconclusive; . = no result shown.

SMILES	WT yeast gro inh	CHOP inh	L major viab	RAM network inh	Lmaj promast 1uM
CSc1c2c(nc3ncnn13)CCC2	-3	27	51*	2	-15
C(=N\Nc1nc2ccccc2[nH]1)/c1ccccn1	67*	85*	100*	0	-8
Cc1ccc2nc(Cl)c(/C=N/Nc3ccc(C(=O)O)cc3)cc2c1	.	23	.	.	.
O=C(NC(=S)Nc1nc2c(ccc3ccccc32)s1)c1cccs1	20	58	38	5	.
COc1ccc(C(=O)OC2CCN(C)CC2)cc1	23	10	12	3	.
Cc1ccc(C)c(-c2csc(NC(=O)c3cnccn3)n2)c1	1	-22	2	3	.
CCc1cc2c(nc1CC)CCN(CC/C(C)=N/O[C@@H](C)c1cc(-c3c(C)cc(C)cc3C)no1)C2	36	48	92*	-1	-15
O=c1[nH][nH]cc1C=Nc1ccccc1O	7	11	98*	2	-4
CCOC(Cn1cc(C)c(=O)[nH]c1=O)OCC	2	-12	-6	3	.
O=C1CC(c2ccc(Br)cc2)NC(c2ccc(Br)cc2)C1c1ccccc1 (stereo unspecified)	16	54	90*	1	-4
COc1ccc(/C=C2\CN(Cc3ccccc3)C/C(=C\c3ccc(OC)cc3OC)C2=O)c(OC)c1	1	-34	71*	2	-2
CC(=O)NC1=NN(C(C)=O)C(C)(c2ccc3ccccc3c2)S1 (stereo unspecified)	-20	-11	60*	1	0
Cc1cc(C)cc(OCc2nnc(SCC(=O)c3ccccc3)o2)c1	6	51	-7	8	.
Cc1sc2c(c1C)c(=O)nc1n2Cc2ccccc2-1	-7	-17	82*	0	1
c1ccc(CSc2nnc(Cc3ccccc3)o2)cc1	3	-19	0	1	.
CCC(CO)NCC#Cc1ccccc1 (stereo unspecified)	-5	8	-2	2	.
Cn1cccc1Cc1nnc(SCC(=O)Nc2ccc(Cl)cc2)n1-c1ccc(F)cc1	7	61	4	3	.
Cc1ccc(NC(=O)O/N=C2\CCCCC2c2ccc([N+](=O)[O-])cc2[N+](=O)[O-])cc1 (stereo unspecified)	4	9	99*	2	15
O=C1NN(c2ccccc2)C(=O)/C1=C/c1cccs1	-11	-19	8	5	.
O=C(Cc1ccccc1Cl)Nc1cccnc1	-2	12	1	2	.
O=C(COC(=O)CNS(=O)(=O)c1c(Cl)cccc1Cl)Nc1cccnc1Cl	-2	0	-6	2	.
COC(=O)C(Cc1cnc(Cl)s1)(C(=O)OC)c1ccc([N+](=O)[O-])cc1[N+](=O)[O-]	23	-14	63*	1	-15
COc1ccccc1C1CC(c2c(-c3ccccc3)c3cc(Cl)ccc3[nH]c2=O)=NN1S(C)(=O)=O (stereo unspecified)	-17	40	65*	6	0
COc1ccc(-c2coc3c(CN4CCOCC4)c(O)ccc3c2=O)cc1	.	-5	.	.	.
NC(=O)N/N=C/c1ccc(N2CCOCC2)s1	-3	0	60*	2	-8
SMILES	WT yeast gro inh	CHOP inh	L major viab	RAM network inh	Lmaj promast 1uM
CC1=C(C(=O)Nc2cc(-c3cccc(F)c3)[nH]n2)C2(CCCCC2)OC1=O	-1	82*	100*	2	89*
CC1=NN(c2ccc(C)cc2)C(=O)/C1=C\c1ccc(Br)s1	3	15	99*	3	20
CNC(=S)Nc1ccc(C(N)=O)cc1	-4	11	-6	2	.
Cc1cc(N)ccc1NC(=O)c1ccccc1	11	-8	-1	0	.
Cc1ccc(S(=O)(=O)NC(C)(C)CSc2nnc(Nc3ccccc3)s2)cc1	-11	58	100*	5	-6
Cc1ccc(-c2cc(-c3n[nH]c(=S)o3)c3ccccc3n2)cc1	28	23	56*	4	-10
Cc1cccc(Nc2nc(N3CCN(C)CC3)nc(N)c2[N+](=O)[O-])c1	3	6	96*	1	-3
CC(C)[C@H](NC(=O)NCc1ccc(F)cc1)C(=O)O	.	4	.	.	.
CCOC(=O)Cc1csc(NC(=O)CSc2ncnc3c2cnn3-c2ccccc2Cl)n1	17	11	13	3	.
N=c1c(-c2nc3ccccc3[nH]2)cc(C(=O)c2cccs2)nn1-c1ccc(Cl)cc1	.	.	91*	.	35
COc1cccc(OCCOc2c(OC)cccc2OC)c1	8	13	-3	1	.
COc1ccc(/C(C)=N/OCC(=O)N2CC3(C)CC2CC(C)(C)C3)cc1 (stereo unspecified)	29	6	63*	0	-6
Cc1ccc(NC(=S)N/N=C2/CCCCc3ccccc32)cc1	.	-2	.	.	.

Screens: PubChem, several laboratories
